PubChem BioAssay AID1259343 (VanderVen Lab, College of Veterinary Medicine, Cornell …, 2017)
In all, about 6,200 compounds went through this assay and about 2,900 (47%) were called active. The set was probably picked from earlier hits. The list shows a part of the results. Values without a mark were called inactive. Cut-off read from the data, not from the text of the source: active = inhibition above about 50%; inactive = the rest.

Test: Mycobacterium tuberculosis growth inhibition, primary screen (AID 1259343)
Conditions: inhibition: at 10 µM, active compounds read high; outcome: 10 uM

Compound | inhibition
CO[C@H]1C=CO[C@@]2(C)Oc3c(C)c(O)c4c(O)c(c5c(nc6cc(C)ccn65)c4c3C2=O)NC(=O)C(C)=CC=C[C@H](C)[C@H](O)[C@@H](C)[C@@H](O)[C@@H](C)[C@H](OC(C)=O)[C@@H]1C | 98.5% (active)
COc1cc2c(cc1/C=C/C(=O)N1CCc3ccccc31)OC(C)C2 (stereo not drawn) | 59.3% (active)
CN(C)c1nc(N)nc(Cn2nc(-c3ccc(F)cc3)oc2=O)n1 | 91.8% (active)
c1ccc(N2CCN(c3ccccn3)CC2)cc1 | 61.2% (active)
Cc1ccc(=O)n(CC(=O)Nc2ccc(Sc3ccccc3Cl)cc2)n1 | 5.63%
CCCCc1ccc(C(=O)O)nc1 | 40.9%
C=CCN=c1scc(-c2ccccc2)n1N=Cc1ccccn1 | 20.3%
CN(c1ccc(C(N)=O)nn1)C1CCc2ccccc2C1 (stereo not drawn) | 60.2% (active)
FC(F)(F)c1ccccc1Oc1ccc2c(C3CC3)noc2n1 | 92.9% (active)
Cc1ccc(SCCCCN2C(=O)NC(C)(C)C2=O)cc1 | -48.6%
O=C(CCNc1ccc(-c2ccccc2)cc1)N1CCn2cncc2C1 | 92.2% (active)
Cc1ccc(-c2nc3c(NCc4cccc(N(C)C)c4)nccc3[nH]2)cc1 | 65.2% (active)
FC(F)Oc1ccc(NC(=S)Nc2ccc3cn[nH]c3c2)cc1 | -5.27%
Cc1cc(C)n(CC(O)COc2ccc3c(c2)CCC3)n1 (stereo not drawn) | 70.7% (active)
CCOC(=O)c1cccc(NC(=O)NC/C=C(\C)CCC=C(C)C)c1 | 88.1% (active)
CC(C)c1cc(C(=O)N2CCCC(N3CCN(c4cccc(C(F)(F)F)c4)CC3)C2)on1 (stereo not drawn) | 46.1%
CN(c1cccc(O)c1)S(=O)(=O)c1cc(Cl)sc1Cl | -2.74%
CCc1nnc(N/N=C\c2cc(Cl)c(OCc3ccccc3F)c(OC)c2)n1N | 51.4% (active)
O=S(=O)(Nc1nc2ccccc2nc1OCC(F)(F)F)c1cccs1 | 71.9% (active)

Compound | inhibition
O=C(Nc1ccc(-n2cccn2)cc1)C1CCCCN1Cc1cc2ccccc2[nH]1 (stereo not drawn) | 80.4% (active)
Cc1cc(-c2nnn(CC3(O)CCCCC3)n2)ccc1F | 86.8% (active)
CCCc1nc2oc3cc(OC)ccc3c(=O)c2c(=O)n1CCc1ccccc1 | 4.8%
CCc1ccc(C(C)NC(=O)CCl)cc1 (stereo not drawn) | 68.1% (active)
O=C(Nc1cccc2ncccc12)C1CC2CCCC(C1)C2=O (stereo not drawn) | -15.1%
COc1ccc(C)cc1NC(=O)N1CCN(CCCOC(c2ccc(Cl)cc2)c2ccc(Cl)cc2)CC1 | -0.67%
Cc1cc(OCC2CN(C(=O)Cc3ccc4c(c3)OCO4)CCO2)ccc1Cl (stereo not drawn) | 65.7% (active)
CN(C)c1ccc(C=NNc2ccc(F)cc2F)cc1 | 14.3%
CC(C)N1CCc2c(sc(NC(=O)C3CC3)c2-c2nc3ccccc3s2)C1 | 0.31%
Cc1ccc(C(=O)Cn2nnc(-c3ccccc3C)n2)c(C)c1 | 90.1% (active)
NC(=S)Nc1ccc(Cl)cc1 | 7.09%
CCCc1nc2c(c(=O)c3ccccc3n2C)c(=O)n1CCc1ccccc1 | -32.5%
C=Cc1ccc(CSc2nncn3c2cc2occc23)cc1 | 31.6%
CCOc1ccc2cc(C(=O)C(C#N)C(=O)c3ccsc3)[nH]c2c1 (stereo not drawn) | 12.1%
Cc1cc(C)nc(Nc2nc(C(N)Cc3ccc(C(F)(F)F)cc3)cs2)n1 (stereo not drawn) | 79.2% (active)
Oc1ccc(C=NNC(=S)NCC2CCCO2)c(O)c1 (stereo not drawn) | 101% (active)
FC(F)(F)c1cc(-c2ccco2)nc(NCC2CCCO2)n1 (stereo not drawn) | 28.3%
Cc1oc(-c2cc3c(cc2Cl)OCO3)nc1CN(C)Cc1ccc(C(F)(F)F)cc1 | 46.8%
Cc1ccc(NNC2CC(=O)N(N(C)C)C2=O)cc1 (stereo not drawn) | 78.2% (active)
